Sampled rows, rich in hits. Any-hit rate of the full collection: about 3.4%.
GPR151 activ: activators of human GPR151, primary screen, cell-based, PathHunter beta-arrestin, luminescence; G-protein coupled receptor 151 (Homo sapiens), Q8TDV0; activation, % at 11.2 µM; 650,000 tested, 1% active; PathHunter beta-arrestin GPR151 cells; in the data active = activation above about 4.9%;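 also: 0% = median of compound wells and 100% = cells with positive control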
TEAD-YAP inh: TEAD-YAP interaction inhibition, primary screen, TEAD-YAP interaction inhibitor project, luminescence, HEK-TIYL cells; TEAD-Gal4/YAP UAS-luciferase luminescence; inhibition, % at 9.12 µM; 640,000 tested, 1.4% active; AID 1259422, 2018; in the data active = inhibition above about 32%;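 also: 0% = median of test compound wells and 100% = reference inhibitor wells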
FBW7 act: FBW7 E3 ligase activators, primary screen, biochemical, AlphaScreen, human. F-box/WD repeat-containing protein 7 (Homo sapiens), Q969H0. AlphaScreen FBW7–phospho-cyclin E peptide binding, activator screen. normalized activity (activation), % at 26.1 µM. 650,000 tested, 0.13% active. AID 1259310, 2017; in the data active = normalized activity above about 1.9%;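 also: purified mutant Fbw7 with reduced substrate affinity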
MITF primary: MITF inhibitors, primary screen, biochemical, AlphaScreen, human; Microphthalmia-associated transcription factor (Homo sapiens), O75030; AlphaScreen MITF homodimerization, bead proximity signal; 650,000 tested, 0.91% active; inhibition, % at 2.6 µM; AID 1259374, 2018; in the data active = inhibition above about 50%;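 also: 0% = vehicle wells with protein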
Target sequence (O75030 whole entry, looked up): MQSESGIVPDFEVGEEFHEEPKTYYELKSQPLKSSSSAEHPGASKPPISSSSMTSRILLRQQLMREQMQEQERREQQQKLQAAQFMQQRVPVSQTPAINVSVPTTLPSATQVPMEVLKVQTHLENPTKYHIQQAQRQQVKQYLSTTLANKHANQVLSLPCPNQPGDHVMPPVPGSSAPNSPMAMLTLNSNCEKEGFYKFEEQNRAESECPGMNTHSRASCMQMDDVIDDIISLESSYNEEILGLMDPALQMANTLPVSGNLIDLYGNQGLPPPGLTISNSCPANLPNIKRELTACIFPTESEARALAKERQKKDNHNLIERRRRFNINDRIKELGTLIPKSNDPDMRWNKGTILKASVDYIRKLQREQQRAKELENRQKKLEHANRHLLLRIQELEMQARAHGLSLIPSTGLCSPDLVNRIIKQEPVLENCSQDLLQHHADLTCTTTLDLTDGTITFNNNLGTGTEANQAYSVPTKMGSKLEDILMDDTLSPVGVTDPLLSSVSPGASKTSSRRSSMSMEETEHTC
GPR151 confirm: GPR151 activators, triplicate retest, confirmation, cell-based, PathHunter beta-arrestin, luminescence. 6,700 tested, under 10 active. GPR151 PathHunter beta-arrestin cells, 90 min; % of EA-reagent control over plate median. shares compounds with GPR151 activ. AID 1508609, 2020. activation, % at 11.2 µM;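 active = mean percent activation across replicates above the confirmation screen cutoff of 4.91%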
GPR119 ag: GPR119 activators in beta-arrestin cells, counter-screen for GPR151 activator project, cell-based, PathHunter beta-arrestin, luminescence, triplicate. shares compounds with GPR151 activ. 90 min; 0 = compound-well median, 100 = enzyme-acceptor control. activation, % at 11.2 µM. 6,700 tested, 0.3% active. AID 1508611, 2020;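 active = mean percent activation in the counterscreen above 29.09%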;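 also: counterscreen on off-target GPR119 to flag nonselective hits from the GPR151 activator screen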
* hit, by the source's call; x = not tested or not shown.

SMILES	GPR151 activ	TEAD-YAP inh	FBW7 act	MITF primary	GPR151 confirm	GPR119 ag
Cc1ccc(CSc2nc3[nH]ncc3c(=O)n2-c2cccc(C)c2)cc1	9.0*	-10.2	-0.1	4.3	0.5	9.9
Cn1c(=O)c2c(nc(NCCOCCO)n2Cc2ccc(Cl)c(Cl)c2)n(C)c1=O	5.2*	-9.7	-0.2	-2.7	0.9	5.8
O=C(CCNC(=O)c1ccccc1Cl)NCCCN1CCOCC1	1.4	3.3	0.1	-3.6	x	x
Cc1cc2ncn(CCC(=O)NC(C)(C)C)c2cc1C	5.3*	16.6	0.2	5.5	0.3	7.8
CC(C)c1c(C(=O)Nc2ccccc2)c(-c2ccccc2)c(-c2ccc(F)cc2)n1CC[C@@H](O)C[C@@H](O)CC(=O)O	5.2*	x	0.1	-4.2	-0.2	-14.5
O=C1C(c2ccccc2F)N(Cc2ccc(F)cc2)C(=O)CN1C1CCCCCC1 (configuration not stated)	1.1	4.1	0.2	1.7	x	x
O=C(Nc1ccc(S(=O)(=O)Nc2ncccn2)cc1)C(c1ccccc1)c1ccccc1	7.1*	-2.3	1.4	21.0	0.6	-6.9
CCCN1CCC(=NNC(=O)c2ccc(Cl)cc2Cl)CC1	4.9*	2.3	0.1	16.0	1.1	6.4
COCCCN1C(=O)c2ccc(C(=O)OCc3ccccc3Cl)cc2C1=O	-0.4	2.0	0.1	3.5	x	x
COc1cc(Nc2nc(-c3ccc(C(=O)N4CCN(C)CC4)cc3)nc3c2ncn3C(C)C)cc(OC)c1OC	0.4	29.7	-0.1	-1.0	x	x
CC(Sc1ncn(-c2ccccc2)n1)C(=O)Nc1ccccc1 (configuration not stated)	5.9*	-6.1	-0.2	0.3	-2.3	-5.0
CCc1ccccc1NC(=O)CSc1nc2ccsc2c(=O)n1-c1ccc(Cl)cc1	-0.4	14.0	0.2	4.1	x	x
Cc1c(C(=O)N2CCCC2)sc2ncn(Cc3ccccc3F)c(=O)c12	5.3*	6.5	-0.1	1.8	1.0	15.6
O=C(COC(=O)Cc1ccc(-c2ccccc2)cc1)Nc1ccc2c(c1)OCO2	-1.3	8.3	0.3	9.5	x	x
C[C@@H](O)[C@@H]1NC(=O)[C@@H]2C[C@H](NCc3nc(-c4ccc(F)cc4)cs3)CN2C1=O	-0.5	0.4	-0.2	-1.6	x	x
Cc1ccc(-n2c(=O)[nH]c3cc(C(=O)N4CCc5ccccc5C4)ccc3c2=O)cc1	-0.4	17.8	0.0	-1.3	x	x
O=C1CCCN1CCCNc1cc(N2CCC(N3CCOCC3)CC2)ncn1	8.5*	7.4	0.1	-0.1	-1.3	-14.3
CCOc1ccc(C2=NN3C(C2)c2cccc(OC)c2OC3c2ccc(F)c(F)c2)cc1 (configuration not stated)	-1.7	14.0	0.5	6.3	x	x
COc1ccc(S(=O)(=O)Nc2cccc([N+](=O)[O-])c2)c(Cl)c1Cl	5.2*	13.5	-0.2	-3.1	-0.6	-4.5
O=C1NC(=O)C(=Cc2cc(Br)ccc2OCc2ccccc2F)C(=O)N1	13.7*	-10.4	0.0	1.7	-0.8	8.8
COc1ccc(/C=N/n2c(SC)nnc(C(C)(C)C)c2=O)cc1OC	6.2*	-0.9	0.1	4.7	0.1	5.3
CCOC(=O)COc1ccc(/C=C2\C=C(c3ccc(Br)cc3)OC2=O)cc1OC	13.2*	6.5	0.1	-13.5	1.8	13.9
O=C1OC(c2ccco2)=N/C1=C\c1cccc(F)c1	1.3	4.0	-0.1	10.7	x	x
COc1cc(CN2CCN(C(=O)c3cccc(OC)c3OC)CC2)cc(OC)c1O	0.5	1.4	-0.1	39.0	x	x
COc1cc(Br)c(C2C(C#N)=C(N)Oc3cc4c(cc32)OCO4)cc1OC (configuration not stated)	9.1*	-2.8	-0.2	3.6	0.4	2.6
SMILES	GPR151 activ	TEAD-YAP inh	FBW7 act	MITF primary	GPR151 confirm	GPR119 ag
COc1cc(OC)cc(-c2nc(-c3ccccc3)no2)c1	-2.3	-5.1	-0.1	15.5	x	x
COc1ccc(C2C=C(c3ccc(Cl)cc3)Nc3nc(CCCO)nn32)cc1 (configuration not stated)	6.1*	12.4	0.0	-1.1	1.7	4.7
CC1=C(C(=O)N2CCOCC2)C(c2ccc(O)cc2)NC(=S)N1 (configuration not stated)	8.8*	6.7	0.6	5.0	-0.7	-9.2
C(/C=C/c1ccccc1)=N/N1CCN(c2ccccc2)CC1	4.9*	-19.1	0.2	16.4	-1.7	-9.8
COc1ccc(CCNc2nc(-c3ccc(C(=O)NC4CC4)cc3)nc3c2ncn3-c2ccccc2)cc1	-2.2	3.9	0.2	16.5	x	x
CCn1cnc2c(Nc3ccc(C)cc3C)ncnc21	-1.2	-58.2	0.0	8.6	x	x
O=C(CSc1ccc(-c2ccc3c(c2)OCO3)nn1)N1CCCC1	-1.1	6.4	-0.1	0.8	x	x
Cc1cccc(NC(=O)CCN2CCN(C/C=C/c3ccccc3)CC2)c1	4.9*	2.0	1.1	17.2	0.2	-5.6
COCc1cc(C)nc2sc3c(=O)n(-c4ccc(C(C)=O)cc4)nnc3c12	5.5*	-3.1	-0.1	-0.1	-0.4	5.1
CCCCCCc1cc2c3c(c(=O)oc2cc1OC(C)C(=O)O)CCCC3 (configuration not stated)	-0.5	-4.9	-0.2	-4.8	x	x
COc1cccc(N2CCN(C(=O)C3=C(C)C(=O)OC34CCCCC4)CC2)c1	5.6*	-1.8	0.1	-5.5	-0.2	1.2
CC(C)Oc1ccc(CN2CCCC(CO)(Cc3ccccc3)C2)cc1CO (configuration not stated)	5.0*	2.3	0.7	9.6	-1.0	-6.9
CC(C)C(=O)n1nc(-c2ccccc2)nc1NCc1ccc(F)cc1	0.8	-3.4	0.0	-1.8	x	x
O=C1CCCN1CCCNc1nc(Nc2ccc(N3CCOCC3)cc2)nc2c1ncn2CCN1CCCC1=O	10.5*	-2.0	-0.1	-3.4	-0.1	-4.8
CN(C)N1C(N)=C(C#N)C(c2cccc(Cl)c2Cl)C2=C1CCCC2=O (configuration not stated)	5.1*	-18.1	0.2	-7.8	-0.1	1.7
COc1ccc(/C=N/N=c2\sc3ccccc3n2C)c(OC)c1	9.2*	-44.1	0.0	4.1	-0.1	5.9
COc1cc(CN2CCN(S(=O)(=O)c3ccc([N+](=O)[O-])cc3)CC2)cc(OC)c1OC	0.2	-5.6	-0.1	33.9	x	x
CCN(CC)CCn1c(N)c(C(=O)Nc2ccccc2C)sc1=S	6.0*	2.0	-0.1	2.8	0.6	10.4
